This is an account of results in PubChem BioAssay (NCI).

The panel holds about 83,000 compounds, 20% with a hit somewhere; the sample as a whole holds those more often.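 Single-concentration screen, 48 h exposure, 96-well plates. Endpoint: percent growth. Below 10 = active.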 Unmarked numbers belong to inactive results. Active and inactive are the calls of the source.

Test systems include HCT-15 colon; HT29 colon; SNB-75 CNS; SNB-19 CNS; PC-3 prostate; SK-MEL-5 melanoma; UACC-62 melanoma; LOX IMVI melanoma; SK-MEL-28 melanoma; U251 CNS.
What all share (experiment): NCI-60 one-dose screen, 48 h (100 = growth as untreated, 0 = no growth, -100 = all killed)
Common to all, as to settings: 10 µM unless noted

Turning to `COc1ccn2c(C(C)=O)cc(C(=O)c3ccc4c(c3)Sc3ccccc3N4)c2c1`, the growth in the test on HCT-15 colon was 15%; with HT29 colon it was -0.653% (active); in the test with SNB-75 CNS, 21.1%; in the test with SNB-19 CNS it was 40.3%; in the test with PC-3 prostate, 23.8%; in the test on SK-MEL-5 melanoma, -39.7% (active). Further, the growth in the test on UACC-62 melanoma was 35.9%; with LOX IMVI melanoma, 19.7%; with SK-MEL-28 melanoma it was 46.7%.
With `COc1ccc2c(c1OC)C(=O)O[C@H]2[C@H]1c2c(cc3c(c2OC)OCO3)CCN1C`, the growth with HCT-15 colon is 95.6%; with HT29 colon, 104%; with SNB-75 CNS, 88.5%; in the test on SNB-19 CNS, 103%; with PC-3 prostate it was 90.1%; in the test on SK-MEL-5 melanoma it was 96.2%. Besides, the growth in the test on UACC-62 melanoma is 109%; in the test on LOX IMVI melanoma, 90.2%; with SK-MEL-28 melanoma, 100%.
As for `N[C@@H](Cc1ccccc1)[C@@H](O)C(=O)NCc1ccc(F)cc1`, the growth with HCT-15 colon is 103%; in the test on HT29 colon, 110%; in the test on SNB-75 CNS, 90.1%; with SNB-19 CNS, 97.6%; in the test on PC-3 prostate it was 106%; in the test on SK-MEL-5 melanoma it was 102%. Moreover, the growth with UACC-62 melanoma is 94.5%; with LOX IMVI melanoma, 105%; in the test with SK-MEL-28 melanoma it was 108%.
For the compound `COc1ccc(OC)c(/C=C2\Oc3cc(OCCN4CCC(Cc5ccccc5)CC4)ccc3C2=O)c1`, the growth was 24.3% with HCT-15 colon; 21.4% in the test with HT29 colon; 72.6% in the test with SNB-75 CNS; 81.2% with U251 CNS; 78% in the test with PC-3 prostate; 75.2% in the test with SK-MEL-5 melanoma. The growth was 92.8% in the test on UACC-62 melanoma, 56.1% with LOX IMVI melanoma and 89.5% with SK-MEL-28 melanoma.
In the case of `COC(=O)/C=C1\S/C(=N\Nc2ccc([N+](=O)[O-])cc2[N+](=O)[O-])N(C2CCCCC2)C1=O`, the growth is 11% in the test on HCT-15 colon; 26.7% with HT29 colon; 51.4% in the test on SNB-75 CNS; 25.8% with U251 CNS; 18.4% in the test with PC-3 prostate; 82.4% in the test with SK-MEL-5 melanoma. Besides, the growth in the test with UACC-62 melanoma was 38.7%; in the test with SK-MEL-28 melanoma it was 86.5%.
Take `CCN1C(=O)N(CC)C2Nn3c(s/c(=C4\C(=O)N(CC(C)C)c5ccccc54)c3=O)=NC21` (centres undefined): the growth is 27.3% in the test on HCT-15 colon; 86.4% in the test on HT29 colon; 14.1% in the test on SNB-75 CNS; 36.3% in the test on U251 CNS; 38.1% in the test on PC-3 prostate; 39.9% with SK-MEL-5 melanoma. Also, the growth in the test on UACC-62 melanoma was 45.3%; in the test on LOX IMVI melanoma, 54.2%; in the test on SK-MEL-28 melanoma, 66%.
Consider `NS(=O)(=O)c1ccc(N=Nc2ccc(-c3nn4cc(-c5ccccc5)nc4s3)cc2)cc1`, for which the growth is 99.2% in the test with HCT-15 colon; 99.1% in the test on HT29 colon; 86.1% in the test with SNB-75 CNS; 108% in the test with SNB-19 CNS; 94% in the test with PC-3 prostate; 101% with SK-MEL-5 melanoma. The growth with UACC-62 melanoma is 101%; in the test with LOX IMVI melanoma, 96.9%; in the test with SK-MEL-28 melanoma, 105%.
`CCN(CC)S(=O)(=O)c1ccc(NC(=O)CSc2nnc(C)n2-c2ccccc2)cc1`: the growth was 113% in the test with HCT-15 colon; 111% with HT29 colon; 98.5% with SNB-75 CNS; 102% in the test on SNB-19 CNS; 95.2% with PC-3 prostate; 105% with SK-MEL-5 melanoma. The growth in the test on UACC-62 melanoma was 92.8%; in the test on LOX IMVI melanoma, 102%; in the test on SK-MEL-28 melanoma, 108%.
With `Nc1nn(C(=O)Nc2ccc(Cc3ccccc3)cc2)c2ccc(Cl)cc12`, the growth with HCT-15 colon is 36.6%; with HT29 colon, 74%; in the test on SNB-75 CNS it was 122%; in the test on U251 CNS it was 65.9%; in the test on PC-3 prostate, 74.7%; with SK-MEL-5 melanoma it was 35.9%. Further, the growth in the test with UACC-62 melanoma is 13.3%; with LOX IMVI melanoma, 39%; in the test with SK-MEL-28 melanoma, 106%.
For the compound `CCOC(=O)c1c(C)nc2c(c1N)CC(=O)N2Cc1ccc(F)cc1`, the growth in the test on HCT-15 colon was 95.9%; in the test with HT29 colon, 90%; with SNB-75 CNS it was 95%; in the test on U251 CNS it was 91.2%; with PC-3 prostate, 80%; in the test with SK-MEL-5 melanoma it was 92.9%. The growth in the test on UACC-62 melanoma is 90.1%; in the test on LOX IMVI melanoma, 93.5%; in the test with SK-MEL-28 melanoma, 111%.
Take `CC1CN(C2CCCCC2)C(=S)N(c2ccccc2)C1=O` (centres undefined): the growth was 103% in the test on HCT-15 colon; 111% with HT29 colon; 92.1% in the test with SNB-75 CNS; 105% in the test with U251 CNS; 90.1% in the test with PC-3 prostate; 104% in the test with SK-MEL-5 melanoma. In addition, the growth in the test with UACC-62 melanoma is 105%; with LOX IMVI melanoma it was 105%; in the test on SK-MEL-28 melanoma it was 114%.
On to `CSc1ncccc1C(=O)OCC(=O)Nc1oc(C)c2c(C)n[nH]c(=O)c12`, for which the growth is 103% in the test on HCT-15 colon; 116% in the test with HT29 colon; 85.3% with SNB-75 CNS; 102% with U251 CNS; 84.8% with PC-3 prostate; 103% in the test on SK-MEL-5 melanoma. For the same compound, the growth in the test with UACC-62 melanoma was 94.4%; in the test with LOX IMVI melanoma, 94.5%; in the test with SK-MEL-28 melanoma, 109%.
In the case of `COC(=O)c1ccc2[nH]c(O)c(C(=Nc3ccc(N(C)C(=O)CN4CCN(C)CC4)cc3)c3ccccc3)c2c1`, the growth with HCT-15 colon was 12.3%; with HT29 colon it was 21.3%; in the test on SNB-75 CNS, -4.83% (active); in the test on U251 CNS, 31.4%; in the test on PC-3 prostate, 36.3%; with SK-MEL-5 melanoma, 38.3%. Moreover, the growth with UACC-62 melanoma is 74.6%; with LOX IMVI melanoma it was 16.3%; in the test on SK-MEL-28 melanoma, 29.3%.
Turning to `COc1ccc(NC2=C(Br)C(=O)C(C)=C(C)C2=O)cc1`, the growth in the test with HCT-15 colon was 91.6%; in the test with HT29 colon, 117%; in the test on SNB-75 CNS, 72%; in the test with U251 CNS it was 88.3%; in the test with PC-3 prostate it was 73.1%; with SK-MEL-5 melanoma, 92.3%. The growth with UACC-62 melanoma was 84.4%; with LOX IMVI melanoma it was -35.6% (active); with SK-MEL-28 melanoma, 103%.
Regarding `COc1cc(C(=O)c2cnc(-c3c[nH]c4cccc(C)c34)[nH]2)cc(OC)c1OC`, the growth with HCT-15 colon is 12%; in the test on HT29 colon, 6.72% (active); in the test with SNB-75 CNS it was 20.3%; with SNB-19 CNS it was 37.9%; in the test on PC-3 prostate, 19.4%; in the test with SK-MEL-5 melanoma, -30.7% (active). The growth is 32.6% in the test with UACC-62 melanoma, 24.9% in the test with LOX IMVI melanoma and 59.3% in the test on SK-MEL-28 melanoma.
